The list is not random: actives were taken first. Their share in the collection is about 2.3%.
HSP90 refold inh: HSP90 refolding inhibition in rabbit reticulocyte lysate. luciferase refolding luminescence, 3 h. inhibition, % at 5.6 µM. actives 0.91% (n = 290,000). AID 1789;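 active = inhibition above the screen-wide mean plus 3 SD, computed separately per campaign, cut at about 16% in these data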;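 note: 0% = DMSO wells and 100% = 60 µM geldanamycin wells; inhibitors lower the luminescence because luciferase stays unfolded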
SENP8 block-1: blocks human SENP8 cleavage of Nedd8 substrate; Q96LD8; recombinant SENP8, Nedd8 substrate fluorescence; inhibition, % at 20 µM; actives 0.64% (n = 360,000); in the data active = inhibition mostly above about 40%, no sharp cut-off; inactive = mostly below about 27%
Target sequence (Q96LD8 whole entry, looked up): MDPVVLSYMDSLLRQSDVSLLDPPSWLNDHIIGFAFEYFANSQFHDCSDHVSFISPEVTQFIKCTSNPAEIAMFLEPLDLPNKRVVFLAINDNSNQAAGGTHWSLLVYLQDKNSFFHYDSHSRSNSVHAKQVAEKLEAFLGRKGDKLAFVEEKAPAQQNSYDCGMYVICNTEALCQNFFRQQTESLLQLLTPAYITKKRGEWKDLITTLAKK
SENP8 block-2: blocks the human protease SENP8. actives 1.2% (n = 330,000). inhibition, % at 10 µM. purified SENP8, Z-RLRGG-aminoluciferin cleavage, luminescence; in the data active = inhibition above about 50%
LGR2 inh: blocks bursicon-induced cAMP signaling via Drosophila LGR2. actives 0.35% (n = 380,000). inhibition, % at 9.99 µM. HEK293 LGR2, CRE-luciferase, bursicon-stimulated, 4 h;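 active = drop in luminescence signal, shown as inhibition above about 50% in the replicate tests, limit read from the data, passing the limit was not always enough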;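 note: agonist challenge used bursicon conditioned medium at about half maximal strength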
SENP7 inh: SENP7 protease inhibition; recombinant SENP7, Z-RLRGG-aminoluciferin luminescence, 40 min; Q9BQF6; actives 1.5% (n = 330,000); inhibition, % at 5 µM;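 active = inhibition above about 50% at the single test dose, limit read from the data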;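 note: plate controls were DMSO with enzyme for no effect and no enzyme buffer wells for full effect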
SENP6 inh: inhibitors of human SENP6 protease. actives 1.8% (n = 330,000). inhibition, % at 10 µM. Recombinant SENP6 catalytic domain, aminoluciferin luminescence. Q9GZR1;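 active = inhibition above about 50% at the single tested dose, limit read from the data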;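 note: plate controls were DMSO wells with enzyme for no effect and DMSO wells lacking enzyme for full effect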
Target sequence (Q9GZR1 628-1112 limits assumed): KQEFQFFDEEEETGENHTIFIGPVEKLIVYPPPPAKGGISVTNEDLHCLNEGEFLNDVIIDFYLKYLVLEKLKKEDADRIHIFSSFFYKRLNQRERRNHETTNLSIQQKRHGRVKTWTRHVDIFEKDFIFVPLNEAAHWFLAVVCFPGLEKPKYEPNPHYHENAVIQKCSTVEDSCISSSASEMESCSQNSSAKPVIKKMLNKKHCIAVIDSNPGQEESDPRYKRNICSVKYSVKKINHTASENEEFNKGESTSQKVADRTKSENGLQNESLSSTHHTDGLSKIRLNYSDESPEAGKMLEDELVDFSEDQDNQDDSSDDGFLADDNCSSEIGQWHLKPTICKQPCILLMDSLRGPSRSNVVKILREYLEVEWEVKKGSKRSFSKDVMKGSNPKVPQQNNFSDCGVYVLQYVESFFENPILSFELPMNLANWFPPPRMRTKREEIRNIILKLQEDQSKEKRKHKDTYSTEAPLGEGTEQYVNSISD
SENP8 confirm: human SENP8 inhibition, confirmed; shares compounds with SENP7 inh; Recombinant SENP8, Z-RLRGG-aminoluciferin luminescence, 60 min; inhibition, % at 12.5 µM; actives 40% (n = 6,200);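 active = mean inhibition across replicates above about 50%, limit read from the data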
SENP6 conf: confirmation of human SENP6 protease inhibitors; shares compounds with SENP7 inh; recombinant SENP6, Z-RLRGG-aminoluciferin luminescence; inhibition, % at 12.5 µM; actives 58% (n = 6,200)
SENP7 conf: confirmation of human SENP7 protease inhibitors. recombinant SENP7, Z-RLRGG-aminoluciferin luminescence, 40 min. AID 488917. inhibition, % at 12.5 µM. actives 69% (n = 6,200). shares compounds with SENP7 inh
Casp3 SENP sel: inhibits human caspase-3 in SENP selectivity test. shares compounds with SENP7 inh. purified caspase-3, Z-DEVD-aminoluciferin luminescence, 60 min. inhibition, % at 12.5 µM. actives 60% (n = 6,200). AID 488918;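 active = mean inhibition above about 50%, limit read from the data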;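 note: plate controls were enzyme with DMSO for no effect and wells without caspase-3 for full effect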
Luc interf: luminescence interference (SENP counter-screen) | inhibition, % at 12.5 µM | actives 39% (n = 6,200) | Pre-incubated SENP8/Z-RLRGG-aminoluciferin, luciferase luminescence interference | shares compounds with SENP7 inh;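 active = mean inhibition above about 50% when retested at one dose, limit read from the data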;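 note: plate controls were DMSO wells with completed reaction for no effect and substrate without enzyme for full effect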
* marks the source's active call; other numbers are inactive results; i = inactive; ? = inconclusive; · = not tested or not shown.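 Rule for the calls, unless noted: active = mean inhibition above about 50% in the one-dose retest (limit read from the data); inactive = the rest.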

SMILES | HSP90 refold inh | SENP8 block-1 | SENP8 block-2 | LGR2 inh | SENP7 inh | SENP6 inh | SENP8 confirm | SENP6 conf | SENP7 conf | Casp3 SENP sel | Luc interf
N#Cc1c(N2CCCC(O)C2)nc(N)c2c(N)nc3c(c12)CC(=O)N3C12CC3CC(CC(C3)C1)C2 (stereo not drawn) | 3 | -303 | 97* | · | 64* | 96* | -21 | 5 | -4 | -6 | -5
COc1ccccc1S(=O)(=O)N[C@H]1CC[C@H](CC(=O)NCc2cc(F)cc(F)c2)O[C@@H]1CO | · | · | · | 16 | · | · | · | · | · | · | ·
C[C@H]1CN([C@@H](C)CO)C(=O)c2cc(C#CC3CC3)cnc2O[C@H]1CN(C)C(=O)Nc1ccc(F)cc1 | · | · | · | 8 | · | · | · | · | · | · | ·
O=C(Nc1ccc(N2CCOCC2)cc1)c1ccc(Br)o1 | 14 | 4 | 33 | 4 | 50 | 45 | · | · | · | · | ·
C[C@H](CO)N1C[C@H](C)[C@@H](CN(C)Cc2ccccc2F)Oc2cc(C#CC3CC3)ccc2S1(=O)=O | · | · | · | -11 | · | · | · | · | · | · | ·
CC(=O)N1[C@@H]2c3ccc(-c4ccc(F)cc4)c(=O)n3C[C@H]1[C@H](CO)[C@H]2C(=O)N(C)C | · | · | · | 10 | · | · | · | · | · | · | ·
Cc1cc(/C=N/NC(=O)c2cccc(N(C)C)c2)c(C)n1-c1cc(C(=O)O)cc(C(=O)O)c1 | 5 | -325 | 3 | -45 | 6 | -1 | · | · | · | · | ·
COc1cccc(NC(=O)c2nnn(CCc3ccccc3)c2N)c1 | -1 | 2 | 64* | -39 | 76* | 72* | 76* | 75* | 93* | 75* | 62*
O=C(Nc1ccccn1)c1csc2c1CCCC2 | 0 | 7 | 2 | -86 | -1 | 24 | · | · | · | · | ·
CCOCC(=O)Nc1nc2ccc(C)cc2s1 | 5 | 9 | 42 | · | 60* | 49 | 30 | 31 | 75* | 72* | 55*
COC(=O)c1ccc(COn2nnc3ccccc32)cc1 | 11 | 13 | 37 | -14 | 52* | 56* | 34 | 32 | 76* | 70* | 34
O=S(=O)(c1ccccc1)c1nc(-c2ccccc2Cl)oc1NCCCN1CCOCC1 | · | -106 | 13 | · | 1 | -9 | · | · | · | · | ·
Nc1nc2ccccc2n1/N=C/c1ccc2c(c1)OCO2 | -6 | 6 | 84* | -59 | 90* | 90* | 86* | 86* | 98* | 86* | 82*
Fc1ccc(-c2nc(-c3cnccn3)no2)c(Cl)c1 | 5 | 13 | 81* | 16 | 85* | 88* | 85* | 85* | 96* | 94* | 50
Nc1nc(N)c(N=Nc2ccc(C(=O)O)cc2)c(N)n1 | 4 | 30 | -19 | -20 | -17 | -50 | · | · | · | · | ·
CCN(CC)CC(=O)Nc1ccc(-c2nc3cc(NC(=O)CN(CC)CC)ccc3o2)cc1 | -1 | -482 | -2 | · | -1 | -10 | · | · | · | · | ·
O=C(COc1ccc(Cl)cc1Cl)Nc1ccccn1 | 87* | 10 | 98* | 100* | 100* | -10 | 96* | 98* | 101* | 96* | 80*
CCOC(=O)c1ccc(N/C=C/C(=O)c2ccco2)cc1 | 5 | -275 | 83* | · | -6 | 85* | 69* | 71* | 85* | 88* | 30
O=C(Nc1cnc2ccccn2c1=O)c1ccc(Cl)cc1Cl | 15 | -140 | 7 | 71* | 69* | 66* | 57* | 59* | 76* | 82* | 22
CCOc1cc(/C=C2\SC(=S)N(Nc3ccccc3)C2=O)ccc1O | 0 | 35 | 45 | · | 44 | 85* | 60* | 69* | 81* | 24 | 55*
COc1ccc2nc(NC(=O)c3cccc(OCc4c(C)noc4C)c3)sc2c1 | 1 | -280 | 33 | · | 47 | 60* | -2 | 5 | 71* | 24 | 4
C#CCN(C[C@@H]1[C@@H](OC(=O)NCCCCCC)[C@@H](OC(=O)NCCCCCC)Cn2c(=O)ccc(=O)n21)S(=O)(=O)c1ccc(C)cc1 | · | 1 | · | ? | · | · | · | · | · | · | ·
COc1ccc(-c2csc(N3CCSCC3)n2)cc1 | 0 | 11 | -4 | -102 | -2 | -30 | · | · | · | · | ·
CCCn1c(=O)c(C(=O)OCC)c(O)c2cc(Br)ccc21 | 6 | 6 | 3 | 4 | 2 | 5 | · | · | · | · | ·
Clc1ccc(Sc2cnc3ccccc3n2)cc1 | 1 | -4 | -22 | · | -7 | -5 | · | · | · | · | ·
SMILES | HSP90 refold inh | SENP8 block-1 | SENP8 block-2 | LGR2 inh | SENP7 inh | SENP6 inh | SENP8 confirm | SENP6 conf | SENP7 conf | Casp3 SENP sel | Luc interf
CO[C@H]1CN(C)C(=O)c2cc(NS(=O)(=O)c3c(C)noc3C)ccc2OC[C@H](C)NC[C@@H]1C | · | · | · | 12 | · | · | · | · | · | · | ·
Cc1coc(C)c1C(=O)Nc1ccc2ccccc2c1 | 2 | -2 | 27 | -104 | 49 | 66* | 49 | 45 | 79* | 52* | 60*
COc1ccc(NC(=O)N(C)C[C@@H]2OCCCC[C@@H](C)Oc3ccc(NC(=O)Nc4cccc5ccccc45)cc3C(=O)N([C@@H](C)CO)C[C@@H]2C)cc1 | · | · | · | -20 | · | · | · | · | · | · | ·
COc1ccc(C(=O)N=c2sc3ccccc3n2C)cc1 | -4 | -433 | 69* | -58 | 77* | 1 | 15 | 23 | 24 | 17 | 9
O=C(Nc1ccc(F)cc1F)c1ccc2c(=O)n3c(nc2c1)CCC3 | · | 9 | 26 | -41 | 61* | 64* | 47 | 52* | 80* | 86* | 40
CNC[C@H]1Oc2c(NS(=O)(=O)c3ccc(C)cc3)cccc2C(=O)N([C@@H](C)CO)C[C@@H]1C | · | · | · | 3 | · | · | · | · | · | · | ·
CCN1[C@@H]2Cn3c(ccc(-c4cccnc4)c3=O)[C@H]1[C@@H](C(=O)NCc1ccccc1)[C@@H]2CO | · | · | · | 21 | · | · | · | · | · | · | ·
O=C1/C(=C/c2ccccc2)CCCc2ccccc21 | -1 | 16 | 76* | · | 66* | 70* | 89* | 93* | 97* | 76* | 83*
Cc1ccc(S(=O)(=O)Nc2ccc3c(c2)C(=O)N([C@@H](C)CO)C[C@H](C)[C@@H](CN(C)Cc2ccccc2)O3)cc1 | · | · | · | -9 | · | · | · | · | · | · | ·
CCCNC(=O)CCn1c(=S)oc2ccccc21 | -2 | 8 | -7 | 9 | -1 | 58* | 0 | -2 | 7 | 6 | 0
CCOC(=O)c1cc(-c2ccc(C)o2)n[nH]1 | 4 | 15 | 2 | · | 7 | -39 | · | · | · | · | ·
